Screening data (PubChem BioAssay)
Hits are enriched below; roughly 12% of the tested compounds scored in any of these assays.
HP1b chromo inh: inhibitors of HP1-beta chromodomain binding to methylated histone tails; P83916; AlphaScreen HP1-beta / biotin-H3K9me3 peptide binding; Potency, µM (doses to about 114 µM), without a hit: at the top dose activity change, negative = inhibition, actives largely listed as inhibitors; hit rate 0.56% among 390,000; further: nearly all actives have a fitted effect of over 70% in size
Target sequence (P83916 whole entry, looked up): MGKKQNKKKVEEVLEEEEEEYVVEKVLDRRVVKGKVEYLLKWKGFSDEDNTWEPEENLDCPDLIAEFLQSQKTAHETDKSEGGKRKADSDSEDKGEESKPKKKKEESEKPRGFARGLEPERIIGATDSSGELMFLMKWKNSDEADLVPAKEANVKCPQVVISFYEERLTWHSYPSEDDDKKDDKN
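HP1-beta protein (50 nM final) preincubated 30 min at room temperature with biotinylated H3(1-18)K9me3 peptide (50 nM) in PBS pH 7.4, 0.01% Tween-20, then compound added for 30 min. AlphaScreen streptavidin donor/nickel chelate acceptor beads (10 ug/mL final), 30 min dark, luminescence read.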
L3MBTL1 block: inhibitors of human L3MBTL1 | AlphaScreen L3MBTL1–H3K9me1 peptide binding | hit rate 0.66% among 230,000 | Q9Y468 | Potency, µM (highest dose often 57.1 µM), without a hit: at the highest dose activity, negative = inhibition, usual class: inhibitors; further: on the % scale 0 is the no-effect control and ±100 the full control effect; nearly all actives have a fitted effect of over 60% in size
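Displacement of a biotinylated histone H3(1-15) peptide monomethylated at Lys9 (75 nM) from L3MBTL1 (50 nM) was measured by AlphaScreen after a 30 min room-temperature compound incubation; cefsulodin titration served as intraplate control.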
JMJD2A Tudor: JMJD2A Tudor domain (human) inhibition; Potency, µM (top dose mostly 114 µM), inactives show at the highest dose activity change, negative = inhibition, most hits filed as inhibitors; hit rate 4.4% among 390,000; O75164; AlphaScreen JMJD2A-Tudor / H3K4me3 peptide binding; further: on the % scale 0 is the no-effect control and ±100 the full control effect; nearly all actives have a fitted effect of over 50% in size
BAZ2B inh: inhibitors of human BAZ2B bromodomain; Q9UIF8; Potency, µM (titrated, usually from 114 µM), for inactives: at the highest dose activity change, negative = inhibition, usual class: inhibitors; hit rate 4.4% among 360,000; AlphaScreen BAZ2B-H3K14Ac peptide displacement; AID 504333; further: on the % scale 0 is the no-effect control and ±100 the full control effect; nearly all actives have a fitted effect of over 60% in size
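Complex of BAZ2B and biotin-H3K14Ac (50 nM apiece) forms over 30 min at RT, then faces library compounds up to 110 uM for another 30 min; AlphaScreen beads added, 20 min dark incubation, luminescence read.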
G9a inh: G9a (human) methyltransferase inhibition; Q96KQ7; hit rate 8.8% among 350,000; G9a H3K9 monomethylation, AlphaScreen, 2 h; Potency, µM (top dose mostly 102 µM), for the others: at the highest dose activity, negative = inhibition, most hits filed as inhibitors; further: on the % scale 0 is the no-effect control and ±100 the full control effect; nearly all actives have a fitted effect of over 75% in size
Target sequence (Q96KQ7 913-1193 limits assumed): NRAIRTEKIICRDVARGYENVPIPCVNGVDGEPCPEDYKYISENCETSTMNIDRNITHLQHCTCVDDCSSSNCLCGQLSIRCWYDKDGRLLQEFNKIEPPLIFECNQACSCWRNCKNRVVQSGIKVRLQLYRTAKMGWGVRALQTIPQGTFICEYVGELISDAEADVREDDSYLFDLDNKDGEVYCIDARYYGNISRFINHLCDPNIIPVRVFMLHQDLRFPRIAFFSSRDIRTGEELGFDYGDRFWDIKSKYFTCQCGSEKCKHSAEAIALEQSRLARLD
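AlphaScreen detection with an anti-monomethyl H3K9 antibody quantified product after a 2 h room-temperature reaction containing 500 nM biotinylated H3K9 peptide, 20 µM SAM and 20 nM enzyme, which had been preincubated 15 min with compound.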
Sfp inh: blocks B. subtilis Sfp PPTase activity; Q9F4F7; Potency, µM, for the others: largest response in the series, negative = inhibition, usual class: inhibitors; Biochemical Sfp PPTase activity, qHTS; hit rate 3.5% among 310,000;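 further: the enzyme is Sfp with the accession as filed and its product quenches rhodamine fluorescence; 0% = enzyme reaction without inhibitor and -100% = no enzyme wells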
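Fluorescence-quenching assay: 15 nM Sfp-PPTase preincubated 15 min at room temperature with compound, then 5 uM rhodamine-CoA and 12.5 uM BHQ-2-labelled YbbR peptide added. Fluorescence (ex 525/em 598 nm) read at start and after 30 min; difference gives rate.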
Numbers without * were called inactive; u = inconclusive; x = no result given; ! = not active in a repeat; [ ] = dose if it differs, or a comment. The call rests on the fitted dose curve; in most records, active means well fitted curve in the direction sought with a large enough effect; inconclusive means small, poorly fitted or top-dose-only effect, or another doubt; inactive means no such curve, though single readings can be large; an effect the other way counts as inactive or inconclusive. Potency means the concentration at half of the fitted maximal effect.

SMILES	HP1b chromo inh	L3MBTL1 block	JMJD2A Tudor	BAZ2B inh	G9a inh	Sfp inh
Cn1cc(Cl)c(C(=O)NC2CCCCCC2)n1	0%	-4%	-8%	-5%	19%[12.7 µM]	13%
Cn1c(=O)[nH]c(=O)c2c1nc(SCCN1CCCCC1)n2CCCc1ccccc1	-10%	4%	u	-31%	8.9µM*	3.5µM*
CCOc1ccccc1C=C1SC(=S)N(CC)C1=O	-23%[57 µM]	x	u	x	x	x
O=C(CSc1nc(=O)n2ccccc2n1)Nc1cccc2ccccc12	15%	0%	u	-2%	50µM*	x
CCCCN(CC)C(=O)c1nn(C)c2c1CSc1ccccc1-2	21%	x	u	u	u	x
CCOC(=O)c1ccc(NC(=S)NNC(=O)C2(C)CC2(Cl)Cl)cc1 (configuration not stated)	-2%	10%	-18%	11%	10µM*	-6%
CCOC(=O)CCC(=O)c1c(C)oc2ccc(OC)cc12	59%	17%	24%	6%	-4%[12.7 µM]	17%
COc1cccc(NC(=O)CCS(=O)(=O)c2cc3c(cc2Cl)NC(=O)CO3)c1	36%	x	21%	-6%	x	3%
CC(C)(O)c1ccccc1CC[C@@H](SCC1(CC(=O)O)CC1)c1cccc(/C=C/c2ccc3ccc(Cl)cc3n2)c1	-5%	x	79µM*	x	x	x
Cn1c(N)cc(=O)[nH]c1=S	30%	x	u	x	x	x
N/C(=N\N=C\c1ccc2c(c1)OCO2)SC1CC(=O)N(c2ccc(C(=O)O)cc2)C1=O (configuration not stated)	15%	u	-18%	u	u	-16%
CC(c1ccccc1)N1CCn2c(nc3cc(NC(=O)NC4CCCCC4)ccc32)C1 (configuration not stated)	7%	x	-24%	10%	35µM*	-6%
Nc1cc(Br)c(N)c(Br)c1	-4%	-6%	-15%	-32%	50µM*	-1%
CCOC(=O)c1c(-c2ccc(Cl)cc2)csc1NC(=O)CNCc1ccco1	u	x	45µM*	40µM*	-132%[59 µM]	50µM*
CC(=O)Nc1nc(SCc2ccc(Cl)cc2Cl)n[nH]1	37%	1%	-19%	-20%	0%[59 µM]	11%
O=C(Nc1ccccc1Cc1ccccc1)C1CC(=O)N(c2ccc3c(c2)OCCO3)C1 (configuration not stated)	-16%	x	u	50µM*	3.5µM*	-16%
CCOC(=O)c1nc(Nc2cccc(C)c2)c2ccccc2n1	5%	35%	50µM*!	7%	10%	15%
CC(C)c1ccc(C2N3CC4(C)CN2CC(c2ccccc2)(C3)C4=O)cc1 (configuration not stated)	14%	x	-19%	-4%	-37%[59 µM]	x
COc1cc(OC)cc(C(=O)NC(=S)Nc2cccnc2)c1	15%	-11%	-8%[11.4 µM]	-15%	u	3%
COc1ccc2nc(C)cc(NCCN3CCOCC3)c2c1	-10%	x	-12%	5%	45µM*	10%
Cc1ccc(C)c(-c2nnc(NC(=O)COc3ccccc3)o2)c1	26%	11%	-29%	-6%	-21%	x
COc1cc(C(=O)NC(c2ccccc2Cl)c2cc(Cl)c3cccnc3c2O)cc(OC)c1OC (configuration not stated)	56%	x	-7%	10%	40%[59 µM]	x
Cn1c(N)c(C(=O)COC(=O)CSc2cccc3cccc(Cl)c23)c(=O)n(C)c1=O	-11%	-16%	50µM*	u	x	12%
COc1cc2c(cc1OC)C1(Nc3c-2c(Cc2ccccc2)nn3-c2ccccc2)C(=O)Nc2ccccc21 (configuration not stated)	-27%	x	u	50µM*	40µM*	3%
CCOc1cccc(NC(=O)C2CC(=O)N(C)C(=Nc3ccc(F)cc3)S2)c1 (configuration not stated)	52%	x	-7%	-7%	9%[59 µM]	x
SMILES	HP1b chromo inh	L3MBTL1 block	JMJD2A Tudor	BAZ2B inh	G9a inh	Sfp inh
Cc1ccc2[nH]c(=S)cc(C)c2c1	37%	-9%	-14%	4%	-24%[59 µM]	u
O=C(CSc1nc2ccccc2o1)Nc1nc2ccc(Br)cc2s1	55%	x	-21%[11.4 µM]	-17%	45µM*	13%
Cc1cc(Cl)cc(C)c1OCCn1ccnc1	28%	x	-27%	-37%	-12%	3%
NC(=O)c1nn2c(C(F)(F)F)cc(-c3ccc(Br)cc3)nc2c1Cl	7%	x	-13%	6%	8%[59 µM]	x
N#CN=c1snc(-c2ccccc2Cl)n1-c1ccc(F)cc1	9%[57 µM]	x	-6%[57.1 µM]	x	x	x
Cc1ccc2c(NC(=O)c3ccco3)cccc2n1	39%	x	-23%	-12%	50µM*	5%
COc1ccc(NC(=O)COc2cc(C)cc(C)c2)cc1S(=O)(=O)N1CCCCC1	11%	-1%	-21%	1%	-22%	x
Cc1c(Cl)cccc1NC(=O)CSc1nc(=O)[nH]c2c1CCCC2	16%	x	-4%	-4%	14%[59 µM]	x
O=C(COc1cccc(Br)c1)N/N=C1\CCCc2ccccc21	-11%	-4%	-10%	x	-2%	-12%
CCCCc1ccc(Nc2nc(N3CCOCC3)nc(N3CCOCC3)n2)cc1	38%	x	-14%	-39%[57.1 µM]	50µM*	-5%
CC1=NN(C(N)=S)C(=O)C1N=Nc1ccccc1O (configuration not stated)	47%	u	56µM*	50µM*	x	10%
CNCCCOc1ccc2c(c1)CCC2	-37%	8%	22µM*	50µM*	50µM*	-6%
N#Cc1c(SCC(=O)Nc2nccs2)sc2c(O)cc(=O)[nH]c12	-5%	x	-35%	16µM*	32µM*	40µM*
O=C(CN1CCCC1)Nc1ccc(Br)cc1	u	41%	13µM*	50µM*	4.5µM*	50µM*
CCN(CC)C(=O)C1CCCN(Cc2ccccc2C(F)(F)F)C1 (configuration not stated)	u	-4%	4.5µM*	79µM*	u	-32%
O=C(NCc1ccccc1)c1ccc(NC2=NC3CS(=O)(=O)CC3S2)cc1 (configuration not stated)	33%	x	8%	-13%	15%	21%
COc1ccc(C(NC(=O)/C=C/c2ccco2)c2ccc(OC)c(OC)c2)cc1OC	-12%	-10%	-26%	u	8.9µM*	20µM*
COc1cccc(CNc2ncnc3c2nnn3C)c1	24%	x	-17%	7%	44%[59 µM]	x
